# NPSR antagonist: qHTS Assay for Antagonists of the Neuropeptide S Receptor: cAMP Signal Transduction. Q6W5P4. CHO-NPSR cells, cAMP TR-FRET, antagonist mode. Potency, µM (series often up to 38.3 µM), for the others: at the highest dose activity change, negative = inhibition, usual class: inhibitors. 220,000 compounds, 1% hits; note: % is set by controls: 0 for no effect and ±100 for the full control effect; nearly all actives have a fitted effect of over 50% in size
# GCN5L2 inh: qHTS Assay for Inhibitors of GCN5L2. Histone acetyltransferase KAT2A (Homo sapiens), Q92830. AID 504327, 2011. 390,000 compounds, 0.21% hits. Potency, µM (series often up to 58.9 µM), for inactives: top-dose activity change, negative = inhibition, hits mostly inhibitors. GCN5L2 HAT assay, ThioGlo1 CoA-SH fluorescence; note: % is set by controls: 0 for no effect and ±100 for the full control effect
# Target sequence (Q92830 whole entry, looked up): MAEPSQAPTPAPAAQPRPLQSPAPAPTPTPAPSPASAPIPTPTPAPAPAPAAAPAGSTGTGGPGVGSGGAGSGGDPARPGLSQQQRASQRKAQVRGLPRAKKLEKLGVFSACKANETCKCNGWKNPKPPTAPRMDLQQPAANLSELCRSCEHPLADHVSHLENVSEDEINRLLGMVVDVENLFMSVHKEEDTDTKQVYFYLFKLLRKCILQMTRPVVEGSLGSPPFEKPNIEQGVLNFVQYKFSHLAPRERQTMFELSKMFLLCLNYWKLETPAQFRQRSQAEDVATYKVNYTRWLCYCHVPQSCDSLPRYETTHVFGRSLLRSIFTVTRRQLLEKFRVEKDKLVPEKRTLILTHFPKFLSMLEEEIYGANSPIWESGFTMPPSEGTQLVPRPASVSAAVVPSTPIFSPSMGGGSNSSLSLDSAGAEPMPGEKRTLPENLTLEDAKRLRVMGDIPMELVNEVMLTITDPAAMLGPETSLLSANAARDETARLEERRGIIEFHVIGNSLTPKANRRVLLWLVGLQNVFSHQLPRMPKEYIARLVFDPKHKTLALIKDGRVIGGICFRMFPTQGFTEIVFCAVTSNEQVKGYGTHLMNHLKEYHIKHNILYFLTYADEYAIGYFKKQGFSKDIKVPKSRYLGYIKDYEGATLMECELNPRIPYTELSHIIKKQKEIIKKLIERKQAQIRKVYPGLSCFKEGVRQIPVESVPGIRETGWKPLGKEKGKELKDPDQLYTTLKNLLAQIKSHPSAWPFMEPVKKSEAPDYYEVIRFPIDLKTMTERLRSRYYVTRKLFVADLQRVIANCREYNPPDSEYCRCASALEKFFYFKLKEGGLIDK
#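 Compounds, pin-transferred from DMSO stocks, meet 20nM GCN5L2 for 15 min before the reaction begins with H3(1-25) peptide (75uM) and acetyl-CoA (70uM). Thiol-reactive ThioGlo1 reports CoA release over 20 min at room temperature.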
# Sfp inh: qHTS Assay for Inhibitors of Bacillus subtilis Sfp phosphopantetheinyl transferase (PPTase) | Biochemical Sfp PPTase activity, qHTS | Potency, µM, inactives show largest response in the series, negative = inhibition, hits mostly inhibitors | 310,000 compounds, 3.5% hits | AID 1490, 2009;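 note: the enzyme is Sfp with the accession as filed and its product quenches rhodamine fluorescence; 0% = enzyme reaction without inhibitor and -100% = no enzyme wells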
#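 Fluorescence-quenching assay: 15 nM Sfp-PPTase preincubated 15 min at room temperature with compound, then 5 uM rhodamine-CoA and 12.5 uM BHQ-2-labelled YbbR peptide added. Fluorescence (ex 525/em 598 nm) read at start and after 30 min; difference gives rate.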
# Epigenetic reg: Quantitative High-Throughput Screen for Regulators of Epigenetic Control; murine LDR cells, GFP reporter derepression, 30 h; Potency, µM (titrated, usually from 53.9 µM), for inactives: at the highest dose GFP activation, most hits filed as activators; 280,000 compounds, 0.2% hits; note: % of control where 0% means no effect; nearly all actives have a fitted effect of over 60% in size
#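 Reporter derepression read as number of fluorescent GFP-positive objects, 20-120 um in size, counted by laser-scanning cytometer. Mouse LDR line with an epigenetically silenced CMV-GFP locus; compound incubation 30 h, 37 C.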
# JMJD2E inh: qHTS Assay for Inhibitors of Human Jumonji Domain Containing 2E (JMJD2E); Lysine-specific demethylase 4E (Homo sapiens), B2RXH2; JMJD2E catalytic domain, FDH-coupled NADH fluorescence (FDH is formaldehyde dehydrogenase); Potency, µM (doses to about 57.1 µM), for inactives: top-dose activity change, negative = inhibition, hits mostly inhibitors; 230,000 compounds, 1.6% hits; AID 2147, 2009; active = well fitted inhibition curve with a large enough effect, not every such curve was filed as active; inconclusive = small, poorly fitted or top-dose-only effect, or another doubt; inactive = no such curve, though single readings can be large or run the other way;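 note: 0% = wells with enzyme and -100% = buffer wells without enzyme; nearly all actives have a fitted effect of over 50% in size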
# IMPase Li inh: qHTS Assay for Identifying the Cell-Membrane Permeable IMPase Inhibitors: Potentiation with Lithium. CHO-M1 cells, IP1 TR-FRET (IP-One), carbachol + lithium. Potency, µM (top dose mostly 59.4 µM), inactives show at the top dose activity, negative = IMPase inhibition, hits mostly inhibitors. 210,000 compounds, 0.35% hits;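 note: IP1 builds up when IMPase is blocked and the TR-FRET signal falls; plate controls were basal vehicle for no effect and high inhibitor control for full effect; nearly all actives have a fitted effect of over 50% in size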
#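 IP1 accumulation measured by competitive TR-FRET in lysed CHO-M1 cells after 30 min compound exposure at 37C, with a small lithium addition to potentiate weak responses. Hill-equation AC50 from ratio and donor-channel data.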
# Starred values were filed as active, the others as inactive; ? = inconclusive; . = no result shown; ! = a repeat was not active; [ ] = dose if it differs, or a comment. Compounds with a hit are over-represented: about 3.6% of the library has one in this group of screens. Unless noted, calls come from the whole dose curve; as a rule, active = well fitted curve in the direction sought with a large enough effect; inconclusive = small, poorly fitted or top-dose-only effect, or another doubt; inactive = no such curve, though single readings can be large; an effect the other way counts as inactive or inconclusive. Potency is the fitted concentration of half-maximal effect.
SMILES,NPSR antagonist,GCN5L2 inh,Sfp inh,Epigenetic reg,JMJD2E inh,IMPase Li inh
C[C@H]1Cc2c(COc3ccccc3)nc3c(c2CO1)CN(C(=O)c1cc(I)ccc1F)CC3,.,.,5%,.,-4%[11.4 µM],12%
CC(C)(C)c1ccc(S(=O)(=O)N(CCCN2CCOCC2)Cc2cccs2)cc1,-35%,-12%,2.2µM*,-1%,-7%,-3%
CN1C(=O)/C(=C/c2cccc([N+](=O)[O-])c2)C(=O)N1c1ccccc1,.,2%,50µM*,.,.,.
Cc1ccccc1C1CC(=O)Oc2cc(C)c(Br)c(C)c21 (centres undefined),.,0%[88.6 µM],-26%,-1%,.,0%
CC1=C[N+](=O)c2ccccc2[N+]1=O,.,.,.,.,.,0%
S=c1nc(C2CCCCC2)[nH][nH]1,-9%[46.1 µM],-17%,56µM*,-1%,?,-5%
Cc1snc(SCC(=O)c2ccc(F)cc2)c1C#N,-16%,-19%,4%,-2%,-9%,5%
CN(C)Cc1ccccc1-c1ccc2ncnc(N3CCOCC3)c2c1,.,-1%,-6%,-5%,-1%,9%
CCOC(=O)c1nnc(-c2ccccc2)nc1Sc1ccccc1Cl,-27%[46.1 µM],-4%,79µM*,0%,4%,20%[38.3 µM]
C=CCOC(=O)C(C(C)=O)C(NC(=O)OC)c1cccc(F)c1 (centres undefined),.,.,-15%,2%[10.1 µM],.,.
CCCn1c(-c2ccc(F)cc2)nc2c(NCCN(C)C)nc(C)nc21,.,.,-4%,0%,?,-5%
COc1ccccc1Nc1nc(-c2sc(N)nc2C)cs1,.,1%,50µM*,.,.,.
CCOc1ccc(C(=O)NN2C(=O)C3C4C=CC(O4)C3C2=O)cc1 (centres undefined),-5%[46.1 µM],-2%,28µM*,-1%,5%,15%[38.3 µM]
CCCC(=O)N(C1CC(C)C(C#N)(C#N)C1(C#N)C#N)N(C)C (centres undefined),-58%,-13%,1.8µM*,1%,4%,.
Cc1cc(C)c(NC(=O)CSc2nnc(-c3ccncc3)n2Cc2ccco2)c(Cl)c1,-14%[46.1 µM],-12%,20µM*,4%,-1%,-3%[38.3 µM]
CCOc1ccc(C(=O)Nc2cc(C)c3c(=O)oc4ccccc4c3n2)cc1,?,-8%,-16%,4%,?,13µM*
CC(C)OCCCNC(=O)c1sc(=S)n(C)c1N,4%[46.1 µM],-3%,50µM*,-1%,-13%,11%[38.3 µM]
Cc1ccc2nc(N(CCCN(C)C)C(=O)c3ccc4c(c3)CCCC4)sc2c1,-2%[46.1 µM],0%,?,0%,-6%,22%
Clc1ccccc1C1Nc2cccc3cccc(c23)N1,.,-11%,-29%,.,.,.
O=C(CCN1C(=O)/C(=C/c2ccc(F)cc2)SC1=S)NC1CCS(=O)(=O)C1 (centres undefined),.,-25%,-12%,.,.,.
O=c1[nH]c(N/N=C\c2ccc3c(c2)OCO3)nc2ccccc12,-25%,-15%,20µM*,-3%,-1%,10%
COc1ccccc1-c1cc(C(=O)Nc2cccnc2Cl)no1,.,-5%,19%,.,.,.
O=[N+]([O-])c1cccc(-c2csc(Nc3ccccc3)n2)c1,59%,1%,-14%,-3%,1%,15%
O=C(Nc1ccc2oc(-c3cccnc3)nc2c1)c1ccc(Br)o1,?,-13%,50µM*,1%,?,-23%[38.3 µM]
COc1cccc(/C=C2\SC(=S)N(C(C(=O)O)c3ccccc3)C2=O)c1OC (centres undefined),?,-9%,79µM*,-1%,4%,.
SMILES,NPSR antagonist,GCN5L2 inh,Sfp inh,Epigenetic reg,JMJD2E inh,IMPase Li inh
COc1ccccc1NC(=S)NNC(=O)c1cc(C)n(C)n1,0%[46.1 µM],0%,25%,0%,18µM*,22%[38.3 µM]
CCCCCCCCCCCCCCCC[N+](C)(C)CC,.,-2%,79µM*,.,.,.
Cc1cc(C(=O)N/N=C\c2cc(C(C)(C)C)ccc2O)n[nH]1,.,?,21%,.,.,.
O=c1[nH]cnc2nn(-c3ccccc3)nc12,-5%[46.1 µM],-13%,16%,-3%,?,6%[38.3 µM]
COc1ccc(C(C[N+](=O)[O-])c2c(C)[nH]n(-c3ccccc3)c2=O)cc1 (centres undefined),.,1%,40µM*,.,.,.
CN(C)[C@@H]1C(=O)C(C(=O)NCN2CCCC2)=C(O)[C@@]2(O)C(=O)C3=C(O)c4c(O)cccc4[C@@](C)(O)C3CC12 (some centres undefined),-16%,6.3µM*,50µM*,6%,?,8%
CCc1c2c(nc3ccc4c(c13)OCCO4)-c1nc3ccccc3c(=O)n1C2,.,.,-6%,.,.,.
O=C(O)CCCn1c(=S)[nH]c2c(sc3ccc([N+](=O)[O-])cc32)c1=O,8%,-3%,45µM*,-2%,-11%,-5%
CN1CCN(Cc2cc(Cl)c3cccnc3c2OC(=O)c2cccs2)CC1,16%,3%,20%,3.5µM*,?,4%
CCCn1nc2cc(C(=O)NC3CCCc4ccccc43)ccc2c1OCC (centres undefined),-11%[46.1 µM],10µM*,14%,1%,?,-17%[38.3 µM]
COc1cccc(C2C3=C(N=c4s/c(=C\c5cccc(O)c5)c(=O)n42)c2ccccc2CC3)c1OC (centres undefined),?,1%,5%,4%,-20%,-2%
COC(=O)C1=C(C(=O)OC)[C@@H]2N(C)c3ccccc3[C@@]23C[C@@H](C(=O)OC)N(S(=O)(=O)c2ccc(C#N)cc2)C3=N1,.,.,2%,.,6%[11.4 µM],9%
CCn1c(=O)[nH]c2ccccc2c1=O,-2%[46.1 µM],-1%,9%,-1%,-8%,5%[38.3 µM]
CCN(CC)CCOC(=O)c1ccc(NC(=O)CCCN2C(=O)/C(=C\c3cccs3)SC2=S)cc1,.,?,50µM*,.,.,.
Cc1ccc(/C=C2/NC(=O)N(Cc3ccccc3)C2=O)s1,1%[46.1 µM],8%,50µM*,25µM*,-20%,0%[38.3 µM]
O=C1/C(=C\c2c(NCCOCCO)nc3ccccn3c2=O)SC(=S)N1Cc1ccco1,.,2%,40µM*,.,.,.
CC(=O)c1cccc(NC(=O)/C(=C/c2ccco2)NC(=O)c2ccco2)c1,.,-12%,8%,.,.,.
CCn1ncc(C2=NOC(C(=O)NCc3ccccc3)C2)c1C (centres undefined),?,-3%,79µM*,1%,1%,11%
CCC1(c2ccc(Cl)cc2)NC(=S)N(c2ccccc2)N1 (centres undefined),-12%[46.1 µM],68%,56µM*,0%,?,7%

# Compound activity: PubChem BioAssay, National Center for Advancing Translational Sciences (NCATS)
